Source: ChEMBL document CHEMBL4888484, “Replenishing the malaria drug discovery pipeline: Screening and hit evaluation of the MMV Hit Generation Library 1 (HGL1) against asexual blood stage Plasmodium falciparum ,using a nano luciferase reporter read-out” (2022)
Screen size: about 4,800 compounds; about 410 (8.5%) showed an effect of 50% or more. Only a selection was taken, and strong results are over-represented in it overall.

system: Plasmodium falciparum; test: Confirmatory screen in NF54 pLDH assay, in single point, at 2uM, 72h; format: functional, Erythrocyte; conditions: timepoint 72 hour

| Compound | % Inhibition |
| --- | --- |
| Cc1ccccc1S(=O)(=O)NCc1nnc(C(=O)Nc2ccc(F)cc2F)s1 | 11% |
| Cc1cc(CS(=O)(=O)NCCOc2ccc(Cl)cc2)on1 | 2% |
| O=C(CC1COCCN1C(=O)C1CCc2ccccc21)c1ccco1 (stereo not drawn) | -17% |
| CC(C)(C)C(=O)NCCNC(=O)c1ccccn1 | 13% |
| Oc1ccc2cc(CN3CCC[C@H](CN4CCCC4)C3)ccc2c1 | 97% |
| Cc1ccc(Nc2ccc(N3CCNCC3)nn2)nc1 | 58% |
| CC1CC(C)CN(C(=O)c2cc(NC(=O)c3ccccc3)n(C)n2)C1 (stereo not drawn) | -14% |
| COc1nc(NC[C@H]2CCCN2C(C)C)ncc1F | 83% |
| CCc1c(NC(=O)[C@@H](C)C2CC2)nnn1CCc1ccc(OC)cc1 | 12% |
| CC(=O)N[C@H]1CCc2nc(N)sc2C1 | 13% |
| CN1CCC(NCC[C@@H](Cc2ccccc2Cl)c2ccc(Cl)cc2)CC1 | 92% |
| O=c1cc(-c2ccccc2)n(S(=O)(=O)c2ccccc2)o1 | -7% |
| Cc1ccnc(N2CCN(S(=O)(=O)Cc3ccon3)CC2)c1 | 15% |
| Oc1ccccc1CNc1cccc2cccnc12 | 97% |
| CCOC(=O)c1nc(-c2cccnc2)cs1 | -8% |
| COc1cccc2c(=O)c3c([nH]c12)CCN(CC(=O)NCc1ccccc1Cl)C3 | 37% |
| COc1ccc(-c2noc(CCn3c(=O)[nH]c4cc5c(cc4c3=O)OCO5)n2)c(OC)c1 | 6% |
| N#Cc1c(CN(CCn2cccn2)Cc2cn3ccccc3c2C#N)cn2ccccc12 | -22% |
| CCOc1cc(CNCCCn2ccnc2)ccc1OCc1ccccc1 | 23% |
| O=C(CN1N=C(C(=O)Nc2ccccc2)CCC1=O)Nc1ccc(OC(F)(F)F)cc1 | -8% |
| Cc1cc(C)nc(N[C@H](c2ccc(F)cc2)c2cc(C)sc2NC(=O)c2ccccc2)n1 | 6% |

| Compound | % Inhibition |
| --- | --- |
| Cc1ccc(CN2CCS(=O)(=O)CC2)o1 | -13% |
| Cc1cccc(NC(=O)c2cc(Cl)c[nH]2)n1 | 6% |
| Cn1n[n+](CC(=O)Nc2ccccc2Cl)c2ccccc21 | 3% |
| CC(C)(C)N(CC(N)=O)CC(=O)NC(=O)NC1CCCCC1 | 8% |
| Cc1ccc(C(N)C(C)S(C)(=O)=O)cc1 (stereo not drawn) | -18% |
| CN(Cc1ccccc1)C(=O)C[C@H]1CCN(C(=O)NC2CCCC2)C1 | 2% |
| Cc1cc(C)nc(-n2nc(-c3ccc(Cl)cc3)c3c2NC(=O)C[C@@H]3c2ccc3c(c2)OCO3)n1 | 2% |
| Cc1ccc(S(=O)(=O)N2CCCC(=O)c3ccccc32)cc1 | 0% |
| CCN1c2cc(C(=O)N3CCCCC3)ccc2C(=O)N2CCCCC[C@H]21 | 6% |
| CC(C(=O)Nc1ncccn1)N1CCCC1Cn1cccn1 (stereo not drawn) | -8% |
| Cc1ccc(/C=C(\C(=O)NC[C@H]2CCCO2)n2ccccc2=O)cc1 | 12% |
| Cc1c[nH]c(=O)n1-c1ccc(C(=O)NCCc2cc(F)cc(F)c2)cc1 | 10% |
| Cc1ccc(COc2cccc(CNC3CC3)c2)cc1 | -1% |
| NS(=O)(=O)c1ccc(-c2noc(C3(c4cccc(F)c4)CCC3)n2)cc1 | -9% |
| Cc1cc(Cl)ccc1S(=O)(=O)N1CCc2nnc([C@H]3CCN(C(C)C)C3)n2CC1 | 10% |
| Cc1ccc(S(=O)(=O)N2CCN(C(=O)c3cc(C4CC4)nc4c3c(C)nn4C(C)C)CC2)cc1 | 13% |
| CCc1c(C(=O)NCc2ccc(CN3CC(C)OC(C)C3)cc2)[nH]c(C)c1C(C)=O (stereo not drawn) | -27% |
| Nc1c(-c2ccccc2)nsc1C(=O)NCC1CC1 | 9% |
| O=C(Nc1ccc(N2CCOCC2)cc1)Nc1ccc(F)cc1F | 7% |
| CCC(C)(C)N(C)C(=O)c1ccccc1Cl | -1% |
| C[C@H](NC(c1ccccc1)c1ccccc1)c1nnc(-c2cccs2)o1 | 7% |

| Compound | % Inhibition |
| --- | --- |
| O=c1[nH]nc(-c2ccc3c(c2)CCC3)c2ccccc12 | -1% |
| COc1ccc(NC(=O)CN2N=C(C(=O)Nc3ccc(F)cc3)CCC2=O)cc1 | -1% |
| COc1cccc(NC(=O)N2C[C@@H]3C[C@H](NS(C)(=O)=O)[C@H]2C3)c1 | 8% |
| Cc1cc(C)cc(NC(=O)Cc2nc(C)c(C(=O)NCc3ccccc3)s2)c1 | 5% |
| Cc1cc(C)cc([C@@H](O)CNC(=O)NCC(C)(C)c2ccncc2)c1 | 3% |
| c1ccc(Oc2ccnc(NCC34COCCN3CCOC4)n2)cc1 | -13% |
| Cc1nn(C)c(NC(=O)Nc2cccc(Cl)c2)c1C1=CCCCC1 | -9% |
| Cn1cc2c(n1)CCC[C@@H]2NC(=O)c1cccc(C(=O)NC2CC2)c1 | 0% |
| Cc1cc(N2CCn3c(nc4ccccc43)C2)ccc1NC(=O)C1CCCCC1 | 14% |
| CC1CC(C(=O)Nc2[nH]c(=O)ncc2F)CC(C)(C)C1 (stereo not drawn) | 84% |
| CCC(C)NCC(O)Cn1c(-c2ccccc2)c(-c2ccccc2)c2cc(C)ccc21 (stereo not drawn) | 92% |
| O=C(Nc1ccc2c(c1)OCO2)c1c(-c2ccc(Cl)cc2)nc2n1CCS2(=O)=O | 6% |
| CCc1nc2c(C(=O)N3CCOc4c(C)cc(C)cc43)ccnc2[nH]1 | 60% |
| CC1CCCCC1NC(=O)CN1CCN(Cc2cccc(Cl)c2)C1=O (stereo not drawn) | -4% |
| COc1cc(C)sc1C(=O)NCc1csc(=O)[nH]1 | -7% |
| CCc1cccc(NC(=O)Cn2ccc3ccc(-c4nnc(C)o4)cc32)c1 | 89% |
| Cc1ccccc1C(=O)N(Cc1cccc(F)c1)c1ccc(CC(=O)NCCN2CCCCC2)cc1 | 39% |
| Cn1c(-c2ccc(Cl)c(Cl)c2)c[n+](CC(=O)c2ccc(-c3ccccc3)cc2)c1N | 9% |
| COc1ccc(-n2ncc3c(N)c4c(nc32)CCCC4=O)cc1 | 11% |
| Cn1c(-c2ccc(Cl)c(Cl)c2)c[n+](CC(=O)c2ccc(F)cc2)c1N | -12% |
| COc1cc(C(=O)Nc2ccc3sc(NC(=O)c4cc(OC)c(OC)c(OC)c4)nc3n2)cc(OC)c1OC | 67% |
